Screens (PubChem BioAssay)
The entries come from a sample that favours hits as a whole.
HT1080NT lethal = kills 2HG-producing HT-1080-NT fibrosarcoma cells; AID 686970; HT-1080-NT fibrosarcoma viability, CellTiter-Glo ATP luminescence, 48 h; 1.6% of 360,000 active; Potency, µM (top dose mostly 46.1 µM), for the others: at the highest dose activity, negative = less viability, most hits filed as cytotoxic;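 note: NT is the 2HG producing partner of a matched IDH1 knockdown line; potency is the fitted concentration of half-maximal effect; 0% = DMSO-treated cells and -100% = media-only wells without cells; nearly all actives have a fitted effect of over 55% in size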
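Fibrosarcoma NT cells, 750 per well in 5% FBS RPMI, were exposed to compound for 48 hours. Viability: CellTiter-Glo luminescence.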
HT1080 IDH1KD tx = toxicity to HT-1080 IDH1 knockdown cells (counter line); Potency, µM (series often up to 46.1 µM), without a hit: top-dose activity, negative = toxicity, hits mostly cytotoxic; HT-1080 IDH1 knockdown viability, ATP luminescence, 48 h; 2% of 360,000 active;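 note: potency is the fitted concentration of half-maximal effect; 0% = DMSO wells and -100% = cell-free medium wells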
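Viability of IDH1-knockdown HT-1080 fibrosarcoma cells was assessed by CellTiter-Glo after 48 h at 37 °C with titrated compound; concentration-effect curves were classified by fit quality and response size.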
ALOX12 inh = blocks human arachidonate 12S-lipoxygenase. purified 12hLO, xylenol orange hydroperoxide absorbance. Potency, µM (series often up to 108 µM), for inactives: at the highest dose activity change, negative = inhibition, most hits filed as inhibitors. 1.1% of 580,000 active. AID 1671190; note: potency is the fitted concentration of half-maximal effect
Target sequence (P18054 whole entry, looked up): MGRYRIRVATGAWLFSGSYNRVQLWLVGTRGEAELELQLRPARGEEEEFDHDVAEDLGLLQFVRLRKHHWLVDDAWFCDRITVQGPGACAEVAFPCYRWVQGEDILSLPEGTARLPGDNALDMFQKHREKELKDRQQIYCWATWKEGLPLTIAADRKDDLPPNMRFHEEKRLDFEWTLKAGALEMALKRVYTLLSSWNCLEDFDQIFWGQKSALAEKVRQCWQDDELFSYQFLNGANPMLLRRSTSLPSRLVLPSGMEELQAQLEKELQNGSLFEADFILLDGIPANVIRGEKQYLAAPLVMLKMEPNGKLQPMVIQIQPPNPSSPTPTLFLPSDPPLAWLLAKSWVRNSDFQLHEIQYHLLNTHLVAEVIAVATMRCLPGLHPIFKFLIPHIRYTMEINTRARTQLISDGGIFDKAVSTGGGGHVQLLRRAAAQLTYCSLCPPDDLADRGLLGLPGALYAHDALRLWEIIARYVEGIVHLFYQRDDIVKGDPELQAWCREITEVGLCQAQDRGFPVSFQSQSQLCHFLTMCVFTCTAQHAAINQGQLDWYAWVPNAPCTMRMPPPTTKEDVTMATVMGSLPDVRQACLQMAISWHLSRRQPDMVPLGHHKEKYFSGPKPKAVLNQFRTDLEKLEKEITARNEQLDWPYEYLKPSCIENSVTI
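Purified human 12hLO (150 nM final) in 25 mM Hepes, 0.01% Triton X-100, pH 7.0 was preincubated 15 min at room temperature with compound. Then 40 uM arachidonic acid was added, 30 min. Hydroperoxide was read by Fe-XO absorbance ratio 573/405 nm.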
DT40 TDP1 CPT = DT40-hTDP1 cell growth loss with CPT | AID 686979 | Potency, µM (top dose mostly 46.2 µM), inactives show top-dose activity change, negative = growth inhibition, actives largely listed as inhibitors | chicken DT40 Tdp1-/-;hTDP1 cells + 20 nM CPT, ATP luminescence, 48 h | 12% of 420,000 active; note: potency is the fitted concentration of half-maximal effect; nearly all actives have a fitted effect of over 55% in size
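Chicken DT40 Tdp1-/- cells stably complemented with human TDP1 were seeded at 400 cells/well in medium containing 20 nM camptothecin, exposed to pin-transferred compounds, and grown at 37 °C for at least 48 hr. Viability was read as ATP luminescence.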
TDP1 cell noCPT = qHTS for Inhibitors of human tyrosyl-DNA phosphodiesterase 1 (TDP1): qHTS in cells in absence of CPT. Potency, µM (top dose mostly 46.2 µM), for inactives: at the highest dose activity change, negative = growth inhibition, most hits filed as inhibitors. DT40 Tdp1-/- hTDP1 cells, no CPT, ATP luminescence, 48 h. 15% of 420,000 active; note: potency is the fitted concentration of half-maximal effect; nearly all actives have a fitted effect of over 55% in size
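DT40 Tdp1-/-;hTDP1 cells, no CPT (DMSO vehicle only), 400 cells/well; compounds pin-transferred; ≥48 hr, 37 °C; CellTiter-Glo 30 min RT dark, luminescence read.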
IL-1B inflam inh = blocks inflammasome-driven IL-1 beta release; AID 743279; 4.7% of 360,000 active; THP-1 LPS/ATP IL-1B secretion, AlphaLISA, 16 h; active compounds read low; activity change, % at 57.5 µM; in the data active = activity change below about -50%; inconclusive = mostly about -30% to -49%
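Secreted IL-1B measured by AlphaLISA bead assay after 16 h compound exposure of THP-1 cells; compounds (final up to 57.5 uM) added 1 h before LPS (250 ng/mL) and ATP (1.25 mM) stimulation; lower signal means less secretion.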
Numbers without * were called inactive; [ ] = remark or other dose. Unless noted, calls come from the whole dose curve; as a rule, active = well fitted curve in the direction sought with a large enough effect; inconclusive = small, poorly fitted or top-dose-only effect, or another doubt; inactive = no such curve, though single readings can be large; an effect the other way counts as inactive or inconclusive. Unless noted, % is set by controls: 0 for no effect and ±100 for the full control effect.

Results for CC(C)c1ccccc1NC(=S)NC1CCN(Cc2ccccc2)CC1 ?
HT1080NT lethal: 0%; HT1080 IDH1KD tx: 1%; ALOX12 inh: -11%; DT40 TDP1 CPT: inconclusive; TDP1 cell noCPT: inconclusive; IL-1B inflam inh: inconclusive

What do the screens show for `Cc1oc2cc(OCC(=O)NC(C)c3ccco3)ccc2c(=O)c1Oc1ccccc1` (stereo not drawn)?
ALOX12 inh: -7%

How did O=C1C(=O)N(C/C=C/c2ccccc2)c2ccccc21 do in these assays?
HT1080NT lethal: inconclusive; HT1080 IDH1KD tx: inconclusive; ALOX12 inh: inconclusive; DT40 TDP1 CPT: 0.92µM*; TDP1 cell noCPT: 0.58µM*; IL-1B inflam inh: 29

How did Cc1ccc(C)c(Nc2nc3nonc3nc2Nc2cccc(C)c2C)c1 do in these assays?
ALOX12 inh: -9%; DT40 TDP1 CPT: 3.7µM*; TDP1 cell noCPT: 2.9µM*

How did CCOc1ccccc1NC(=O)c1ccc2ccccc2c1 do in these assays?
HT1080NT lethal: -1%; HT1080 IDH1KD tx: 2%; ALOX12 inh: 8%; DT40 TDP1 CPT: 8%; TDP1 cell noCPT: inconclusive; IL-1B inflam inh: 10

How did CCN(CC)CCN(C(=O)c1ccc(Br)s1)c1nc2cc3c(cc2s1)OCCO3 do in these assays?
HT1080NT lethal: 14%; HT1080 IDH1KD tx: 0%; ALOX12 inh: inconclusive; DT40 TDP1 CPT: -17%; TDP1 cell noCPT: inconclusive; IL-1B inflam inh: -4

What do the screens show for `CSc1ccc(C2NC3=NCN(Cc4ccccn4)CN3c3nc4ccccc4n32)cc1` (stereo not drawn)?
ALOX12 inh: 12%

Results for CSc1ccc(NC(=O)C2(C)CCN2C(=O)c2ccccc2CCc2ccccc2)cc1 (stereo not drawn) ?
HT1080NT lethal: 1%; HT1080 IDH1KD tx: -9%; ALOX12 inh: -6%; DT40 TDP1 CPT: inconclusive; TDP1 cell noCPT: inconclusive; IL-1B inflam inh: -7

What do the screens show for `Cc1cc(N2C(=O)C3C4c5ccccc5C(c5ccccc54)C3C2=O)no1` (stereo not drawn)?
HT1080NT lethal: 8%; HT1080 IDH1KD tx: 3%; ALOX12 inh: -22%; DT40 TDP1 CPT: 12µM*; TDP1 cell noCPT: 10µM*; IL-1B inflam inh: 16

What do the screens show for `Cc1noc(C)c1C(=O)N1CCC2(CC1)CN(c1cccc(-c3ccccc3)c1)C2`?
ALOX12 inh: inconclusive; DT40 TDP1 CPT: inconclusive; TDP1 cell noCPT: 21µM*

Results for O=C(C[C@H]1C/C=C\CC[C@H](Cc2ccc(F)cc2)C(=O)OC[C@@H]2CCCN2C1=O)N[C@H](CO)Cc1ccccc1 ?
HT1080NT lethal: 0%; HT1080 IDH1KD tx: -1%; ALOX12 inh: -3%; DT40 TDP1 CPT: 26µM*; TDP1 cell noCPT: inconclusive; IL-1B inflam inh: -13

What do the screens show for `CCOc1ccccc1NC(=O)c1ccc2c(Cl)c3c(nc2c1)CCCC3`?
ALOX12 inh: -13%; DT40 TDP1 CPT: inconclusive; TDP1 cell noCPT: 23µM*

Results for Cc1ccc2[nH]nc(C(=O)N3CCCC(N(C)CCc4ccccc4)C3)c2c1 (stereo not drawn) ?
ALOX12 inh: 32%

How did Cc1ccc(C2CC(c3cccs3)=NN2C(=O)CSC2=NN3CCCC(=O)N=C3S2)cc1 (stereo not drawn) do in these assays?
HT1080NT lethal: -4%; HT1080 IDH1KD tx: -3%; ALOX12 inh: -5%[57.4 µM]; DT40 TDP1 CPT: 13µM*; TDP1 cell noCPT: inconclusive; IL-1B inflam inh: -18

Results for CC(C)[C@H](NC(=O)c1ccc(Cl)cc1)C(=O)OCC(=O)N1CCN(c2ccccc2)CC1 ?
HT1080NT lethal: -8%; HT1080 IDH1KD tx: 3%; ALOX12 inh: inconclusive; DT40 TDP1 CPT: inconclusive; TDP1 cell noCPT: 21µM*; IL-1B inflam inh: -18

What do the screens show for `O=C(COc1ccccc1)NCC(=O)N/N=C/c1cc(Br)ccc1OCc1ccccc1`?
HT1080NT lethal: -22%; HT1080 IDH1KD tx: inconclusive; ALOX12 inh: 0%; DT40 TDP1 CPT: 23µM*; TDP1 cell noCPT: 16µM*; IL-1B inflam inh: -53*

What do the screens show for `Cc1c(Cl)cccc1Nc1ncccc1C(=O)O`?
HT1080NT lethal: -1%; HT1080 IDH1KD tx: -5%; ALOX12 inh: 76%; DT40 TDP1 CPT: inconclusive; TDP1 cell noCPT: inconclusive; IL-1B inflam inh: 36

What do the screens show for `Cc1cc(C(=O)CSc2nc3ccccc3[nH]2)c(C)n1C`?
HT1080NT lethal: 11%; HT1080 IDH1KD tx: 14%; ALOX12 inh: -4%; DT40 TDP1 CPT: inconclusive; TDP1 cell noCPT: inconclusive; IL-1B inflam inh: -5

What do the screens show for `COc1ccc(N2CC(C(=O)N(C)CCc3noc(C)n3)CC2=O)cc1Cl` (stereo not drawn)?
ALOX12 inh: 34%

Results for Cc1cc(C)nc(-n2nc(C)c3c2N(Cc2ccccc2)C(=O)CC3c2ccc(Cl)cc2)n1 (stereo not drawn) ?
ALOX12 inh: -11%; DT40 TDP1 CPT: 16µM*; TDP1 cell noCPT: inconclusive

Results for COc1ccc(SCCc2ccncc2)cc1 ?
HT1080NT lethal: -5%; HT1080 IDH1KD tx: -2%; ALOX12 inh: 1%; DT40 TDP1 CPT: 1%; TDP1 cell noCPT: 4%; IL-1B inflam inh: -4

Results for Cc1csc(CNC(=O)c2nccnc2N)n1 ?
ALOX12 inh: 60%

What do the screens show for `COc1ccc(-n2c(=O)c(C)nc3cnc(Nc4cccc(OC)c4)nc32)cc1`?
ALOX12 inh: 26%; DT40 TDP1 CPT: 23µM*; TDP1 cell noCPT: 18µM*

What do the screens show for `O=C(Nc1ccc(Cn2ccnc2)cc1)c1cccc(C(F)(F)F)c1`?
HT1080NT lethal: 1%; HT1080 IDH1KD tx: -11%; ALOX12 inh: 36%; DT40 TDP1 CPT: -24%; TDP1 cell noCPT: -17%; IL-1B inflam inh: -54*

How did CCOc1ccc(NC(=O)CSc2nc3c(oc4ccccc43)c(=O)n2-c2ccccc2C)cc1 do in these assays?
ALOX12 inh: -24%; DT40 TDP1 CPT: inconclusive; TDP1 cell noCPT: 23µM*

Results for O=C(Nc1nc(-c2cccs2)c(-c2cccs2)s1)C1CCCC1 ?
HT1080NT lethal: -1%; HT1080 IDH1KD tx: -18%; ALOX12 inh: -29%; DT40 TDP1 CPT: 16µM*; TDP1 cell noCPT: 15µM*; IL-1B inflam inh: 0

Results for CCn1cnc2cc(NCc3ccc(N(C)C)cc3)ccc21 ?
HT1080NT lethal: 1%; HT1080 IDH1KD tx: 4%; ALOX12 inh: -14%; DT40 TDP1 CPT: 15µM*; TDP1 cell noCPT: 18µM*; IL-1B inflam inh: inconclusive

Results for CCCN1CCC(NC(=O)c2csc3c2CCCC3)CC1 ?
ALOX12 inh: 7%
